Data from PubChem BioAssay.
Activity calls are given as the source filed them.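 The calls were made as follows, unless noted: active = fluorescence slope after compound addition differing from the mean of all screened samples at 99.7% confidence, in either direction; inactive = the rest.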

Experiments:
[1] = inhibitors of TNFa-induced NFkB p65 translocation, primary screen, imaging, HUVEC, MLSMR starter and 10KST1 sets (AID 438;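 active = inhibition above 20% together with a positive visual image hit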;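 also: compound added about 3h40 before a 20 min TNFalpha stimulation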;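 as to inhibition: signal is the nuclear over cytoplasmic p65 intensity ratio per well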); conditions: HUVEC TNFa-induced p65 nuclear translocation; cell count: measured here: nuclei count (cytotoxicity indicator), at 2.08 µM; inhibition: at 2 µM, stronger effect = higher value, 0% TNFa-plus-vehicle, 100% no-TNFa wells
[2] = inhibitors of mutant huntingtin aggregation, primary screen, imaging, exon1htt(103Q)mCFP cells, high-content imaging (AID 483;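 active = visual image review flags a hit and inhibition of aggregation exceeds 20%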;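 also: compound exposure lasted 3 days before fixation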;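 as to nuclei count: percent of the per-plate median nuclei count of sample wells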); conditions: exon1htt(103Q)mCFP cell line, aggregate imaging, at 2 µM; inhibition of aggregation: stronger effect = higher value; nuclei count: measured here: cell count, toxicity
[3] = inhibitors of E-selectin induction by TNFa, primary screen, imaging, HUVEC, immunofluorescence, MLSMR starter and 10KST1 sets (AID 487;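 active = visually confirmed hit in the image check and inhibition above 20%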;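 as to inhibition: signal is fraction of cell area covered by stained E-selectin grains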;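 as to nuclei count: 100% = median nuclei count of all wells on the same plate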); conditions: HUVEC TNFalpha-induced E-selectin immunofluorescence imaging, at 2 µM; inhibition: stronger effect = higher value; nuclei count: measured here: cell number, toxicity
[4] = biological target: Voltage-gated potassium channel subunit beta-2 (Rattus norvegicus) (UniProt P62483); experiment: KvBeta enzyme negative modulators, primary screen, biochemical, NADPH fluorescence (AID 622;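 active = fluorescence slope higher than the sample average by over 3 SD, cut at about -0.22 in these data, passing the limit was not always enough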;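 also: slope of raw intensity against log time taken from 70 to 1610 s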); conditions: recombinant KvBeta, 4-cyanobenzaldehyde reduction, at 10 µM, stronger effect = higher value
Chain of Voltage-gated potassium channel subunit beta-2 (Rattus norvegicus) (P62483 whole entry, looked up): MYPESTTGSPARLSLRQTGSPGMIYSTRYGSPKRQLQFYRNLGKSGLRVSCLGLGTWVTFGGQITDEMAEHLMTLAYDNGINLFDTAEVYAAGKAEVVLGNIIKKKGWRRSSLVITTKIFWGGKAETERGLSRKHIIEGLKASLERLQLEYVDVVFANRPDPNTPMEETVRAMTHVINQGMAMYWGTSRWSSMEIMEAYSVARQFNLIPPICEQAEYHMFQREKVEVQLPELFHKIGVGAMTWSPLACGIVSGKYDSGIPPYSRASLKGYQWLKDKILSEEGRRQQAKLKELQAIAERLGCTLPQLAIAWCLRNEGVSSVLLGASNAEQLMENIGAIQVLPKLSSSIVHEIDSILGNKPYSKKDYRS

[5] = biological target: Voltage-gated potassium channel subunit beta-2 (Rattus norvegicus) (UniProt P62483); experiment: KvBeta positive modulators, primary screen, biochemical, NADPH fluorescence (AID 623;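 active = NADPH fluorescence slope more negative than the mean of all samples by about 3 SD, 99.7% confidence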;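 also: fluorescence intensity change per second fitted from 20 to 320 s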); conditions: Recombinant KvBeta, NADPH fluorescence decrease slope, 10 min; at 10 µM; stronger effect = lower value
[6] = biological target: Alpha-2C adrenergic receptor (Homo sapiens) (UniProt P18825); experiment: modulators of alpha2C/GIRK thallium flux, primary screen, cell-based, HEK293 alpha2C/GIRK1/2 (AID 624); conditions: thallium flux BTC fluorescence, at 10 µM, actives lie on both sides;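 also: slope of fluorescence ratio to pre-addition baseline per second over 15 to 24 s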
Chain of Alpha-2C adrenergic receptor (Homo sapiens) (P18825 whole entry, looked up): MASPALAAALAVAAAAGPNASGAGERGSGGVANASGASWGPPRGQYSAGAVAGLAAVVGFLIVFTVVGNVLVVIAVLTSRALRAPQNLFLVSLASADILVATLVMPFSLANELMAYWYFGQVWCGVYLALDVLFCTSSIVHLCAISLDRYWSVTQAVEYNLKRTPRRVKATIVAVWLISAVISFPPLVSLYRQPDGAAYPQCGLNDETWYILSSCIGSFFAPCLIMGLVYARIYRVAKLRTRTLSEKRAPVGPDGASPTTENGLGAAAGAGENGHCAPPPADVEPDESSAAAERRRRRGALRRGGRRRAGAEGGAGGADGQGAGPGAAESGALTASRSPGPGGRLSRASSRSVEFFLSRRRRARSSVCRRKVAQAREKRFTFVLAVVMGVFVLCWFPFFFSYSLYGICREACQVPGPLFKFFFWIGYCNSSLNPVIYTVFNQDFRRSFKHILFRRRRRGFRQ

[7] = inhibitors of Sendai virus-induced IRF3 signaling, primary screen, TLR/RLR signaling modifier project, cell-based, Sendai virus stimulus, luciferase, 10K MLSCN set (AID 602276;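 active = inhibition at or above 50% at 10 µM; inactive = inhibition below 50%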;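 also: firefly luciferase from ISG56 promoter only with Renilla not read in this screen; 0% = Sendai virus plus DMSO and 100% = medium plus DMSO without virus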); conditions: HEK293 RL24 IRF3 luciferase reporter, at 10 µM, stronger effect = higher value
[8] = inhibitors of poly I:C-induced TLR3 signaling, primary screen, cell-based, poly I:C stimulus, luciferase, 10K MLSCN set (AID 602277;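 active = inhibition of the reporter signal at or above 50%; inactive = inhibition below 50%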); conditions: HEK293-TLR3 RL24 IRF3 luciferase reporter, at 10 µM, stronger effect = higher value

O=C(NCc1ccccc1)N[C@@H](Cc1ccccc1)C(=O)O
cell count [1]: 666 | inhibition [1]: 6.9% (inactive) | inhibition of aggregation [2]: -0.3% (inactive) | nuclei count [2]: 116% | inhibition [3]: 4.5% (inactive) | nuclei count [3]: 111% | fluorescence slope [4]: -0.43 (inactive) | NADPH fluorescence slope [5]: -4.1e-05 (inactive) | slope [6]: 0.00384 (inactive) | inhibition [7]: 10.6% (inactive) | inhibition [8]: 33.8% (inactive)

C=CCSc1nnc(-c2cccnc2)o1
cell count [1]: 566 | inhibition [1]: 8.2% (inactive) | inhibition of aggregation [2]: 13.3% (inactive) | nuclei count [2]: 94.4% | inhibition [3]: 19.1% (inactive) | nuclei count [3]: 78.2% | fluorescence slope [4]: -0.539 (inactive) | NADPH fluorescence slope [5]: -5.1e-05 (inactive) | slope [6]: 0.00706 (inactive) | inhibition [7]: 1.31% (inactive) | inhibition [8]: -8.9% (inactive)

CC1CN(C2CCCCC2)c2nc3c(c(=O)[nH]c(=O)n3C)n2C1 (stereo not drawn)
cell count [1]: 234 | inhibition [1]: -2% (inactive) | inhibition of aggregation [2]: -5.5% (inactive) | nuclei count [2]: 77.6% | inhibition [3]: 4.4% (inactive) | nuclei count [3]: 108% | fluorescence slope [4]: -0.642 (inactive) | NADPH fluorescence slope [5]: 3.4e-05 (inactive) | slope [6]: 0.00609 (inactive) | inhibition [7]: 13.1% (inactive) | inhibition [8]: 40.3% (inactive)

CC(=O)c1ccc(NC(=O)c2cc(CC(C)C)on2)cc1
cell count [1]: 572 | inhibition [1]: -2.3% (inactive) | inhibition of aggregation [2]: 23.3% (inactive) | nuclei count [2]: 97.8% | inhibition [3]: -3% (inactive) | nuclei count [3]: 104% | fluorescence slope [4]: -0.606 (inactive) | NADPH fluorescence slope [5]: -2.3e-06 (inactive) | slope [6]: 0.00654 (inactive) | inhibition [7]: -32.2% (inactive) | inhibition [8]: -78% (inactive)

CC(C)(C#N)Nn1cnnc1
cell count [1]: 609 | inhibition [1]: 5.3% (inactive) | inhibition of aggregation [2]: 13.2% (inactive) | nuclei count [2]: 109% | inhibition [3]: -1.2% (inactive) | nuclei count [3]: 110% | fluorescence slope [4]: -0.237 (inactive) | NADPH fluorescence slope [5]: -1.3e-05 (inactive) | slope [6]: 0.00429 (inactive) | inhibition [7]: 11.7% (inactive) | inhibition [8]: 21.2% (inactive)

COC(=O)/C=c1\sc2ncnn2c1=O
cell count [1]: 286 | inhibition [1]: -11% (inactive) | inhibition of aggregation [2]: 6.6% (inactive) | nuclei count [2]: 111% | inhibition [3]: -34.9% (inactive) | nuclei count [3]: 107% | fluorescence slope [4]: -0.624 (inactive) | NADPH fluorescence slope [5]: -1.3e-05 (inactive) | slope [6]: 0.00688 (inactive) | inhibition [7]: 18.3% (inactive) | inhibition [8]: 26.1% (inactive)

CC(C)(C)n1nnnc1C(c1cccs1)N1CCN(Cc2ccccc2)CC1 (stereo not drawn)
cell count [1]: 482 | inhibition [1]: -5.1% (inactive) | inhibition of aggregation [2]: 0% (inactive) | nuclei count [2]: 100% | inhibition [3]: -163% (inactive) | nuclei count [3]: 230% | fluorescence slope [4]: -0.606 (inactive) | NADPH fluorescence slope [5]: -6.2e-06 (inactive) | slope [6]: 0.00586 (inactive) | inhibition [7]: 15.9% (inactive) | inhibition [8]: 17.6% (inactive)

CC(Oc1ccccc1)C(=O)NC1CCN(Cc2ccccc2)CC1 (stereo not drawn)
cell count [1]: 705 | inhibition [1]: -5.2% (inactive) | inhibition of aggregation [2]: 2.1% (inactive) | nuclei count [2]: 108% | inhibition [3]: 0.4% (inactive) | nuclei count [3]: 103% | fluorescence slope [4]: -0.418 (inactive) | NADPH fluorescence slope [5]: -1.8e-05 (inactive) | slope [6]: 0.00578 (inactive) | inhibition [7]: 11.2% (inactive) | inhibition [8]: 21.3% (inactive)

Cc1cc(C(=O)Cn2cncn2)c(C)n1CCc1ccc(F)cc1
cell count [1]: 453 | inhibition [1]: -2.5% (inactive) | inhibition of aggregation [2]: 0.8% (inactive) | nuclei count [2]: 91.7% | inhibition [3]: -92.9% (inactive) | nuclei count [3]: 98.5% | fluorescence slope [4]: -0.48 (inactive) | NADPH fluorescence slope [5]: -4e-05 (inactive) | slope [6]: 0.00641 (inactive) | inhibition [7]: 0.317% (inactive) | inhibition [8]: 16.3% (inactive)

COc1ccc(OC)c2[nH]c(=O)c(CCNC(=O)CC(C)C)cc12
cell count [1]: 325 | inhibition [1]: -12.8% (inactive) | inhibition of aggregation [2]: 2% (inactive) | nuclei count [2]: 91.9% | inhibition [3]: 62.7% (active) | nuclei count [3]: 89.8% | fluorescence slope [4]: -0.508 (inactive) | NADPH fluorescence slope [5]: -4.7e-05 (inactive) | slope [6]: 0.00505 (inactive) | inhibition [7]: -1.86% (inactive) | inhibition [8]: 2.61% (inactive)

CC1=C(C(=O)N2CCOCC2)C(c2ccsc2)C2=C(CCCC2=O)N1 (stereo not drawn)
cell count [1]: 326 | inhibition [1]: -25.2% (inactive) | inhibition of aggregation [2]: 2.7% (inactive) | nuclei count [2]: 99.6% | inhibition [3]: -11.7% (inactive) | nuclei count [3]: 110% | fluorescence slope [4]: -0.408 (inactive) | NADPH fluorescence slope [5]: -4.5e-05 (inactive) | slope [6]: 0.00554 (inactive) | inhibition [7]: 19.4% (inactive) | inhibition [8]: 20.8% (inactive)

O=c1[nH]c2cc3c(cc2cc1C(c1nnnn1C1CCCCC1)N1CCSCC1)OCCO3 (stereo not drawn)
cell count [1]: 479 | inhibition [1]: 0% (inactive) | inhibition of aggregation [2]: -12.4% (inactive) | nuclei count [2]: 106% | inhibition [3]: -10% (inactive) | nuclei count [3]: 96.7% | fluorescence slope [4]: -0.313 (inactive) | NADPH fluorescence slope [5]: -3.2e-05 (inactive) | slope [6]: 0.00532 (inactive) | inhibition [7]: -11.4% (inactive) | inhibition [8]: -7.01% (inactive)

COCCCNC(=O)CSc1nc2ccc(N3CCOCC3)cc2c(=O)n1CCc1ccccc1
cell count [1]: 369 | inhibition [1]: -1.6% (inactive) | inhibition of aggregation [2]: -0.2% (inactive) | nuclei count [2]: 104% | inhibition [3]: 17% (inactive) | nuclei count [3]: 113% | fluorescence slope [4]: -0.558 (inactive) | NADPH fluorescence slope [5]: 1.6e-05 (inactive) | slope [6]: 0.00582 (inactive) | inhibition [7]: -0.853% (inactive) | inhibition [8]: -8.93% (inactive)
